Where “and” joins values, the source holds several entries; their conditions need not be identical. Equal entries are not always repeated. Results filed as inconclusive are left out. Entries that show only a call come without a potency. Calls of active or inactive are those of the source. Calls come from the whole dose curve.
Potency is the fitted concentration of half-maximal effect.

Acetylcholinesterase (Homo sapiens), sequence (P22303 whole entry, looked up): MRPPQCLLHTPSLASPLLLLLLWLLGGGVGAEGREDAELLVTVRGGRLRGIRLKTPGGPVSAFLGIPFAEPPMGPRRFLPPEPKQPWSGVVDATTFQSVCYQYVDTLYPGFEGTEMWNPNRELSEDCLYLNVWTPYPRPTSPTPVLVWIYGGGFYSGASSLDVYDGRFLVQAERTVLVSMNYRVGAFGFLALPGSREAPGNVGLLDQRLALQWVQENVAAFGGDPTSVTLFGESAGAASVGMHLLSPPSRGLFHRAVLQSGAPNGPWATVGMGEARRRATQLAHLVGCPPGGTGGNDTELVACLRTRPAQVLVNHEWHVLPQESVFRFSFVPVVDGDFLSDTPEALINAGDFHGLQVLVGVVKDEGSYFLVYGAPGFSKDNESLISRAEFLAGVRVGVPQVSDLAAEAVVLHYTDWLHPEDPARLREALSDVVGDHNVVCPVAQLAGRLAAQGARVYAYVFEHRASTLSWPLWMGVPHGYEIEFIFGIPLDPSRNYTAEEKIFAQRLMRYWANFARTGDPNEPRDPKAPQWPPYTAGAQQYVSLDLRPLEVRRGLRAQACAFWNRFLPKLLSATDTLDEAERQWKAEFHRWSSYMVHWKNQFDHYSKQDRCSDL

For the first experiment, the target named is Acetylcholinesterase (Homo sapiens) (UniProt P22303). As to the kind of experiment: Acetylcholinesterase (AChE) small molecule antagonists: colormetric cell-based qHTS assay (AID 1347395). Note: nearly all actives have a fitted effect of over 30% in size. To be noted: SH-SY5Y cells AChE activity, colorimetric (Ellman); series mostly up to 115 µM. The procedure, abridged:
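Colorimetric read-out: DTNB detects thiocholine released when cellular AChE in SH-SY5Y cells hydrolyses acetylthiocholine. Cells attached overnight, received compound for 30 min at 37 C, then substrate mix for 90 min at 37 C.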
As for `CC(C)(CO)[C@@H](O)C(=O)NCCCO`, the Potency entry was “inactive”.

Take `Nc1ccc(S(=O)(=O)Nc2nccs2)cc1`: the Potency entry was “inactive”.

With `CC/C=C\CC1=C(C)CCC1=O`, the Potency result was “inactive”.

As for `Cc1cc(C)c(C)c(O)c1`, the Potency entry is “inactive”.

In the case of `CCCCNC(=O)NS(=O)(=O)c1ccc(N)cc1`, the Potency result was “inactive”.

`Cn1c(N)nc2nc[nH]c2c1=O`: the Potency result was “inactive”.

`CCCCCCCC`: the Potency result is “inactive”.

Turning to `CC1(C)S[C@@H]2[C@H](NC(=O)[C@H](N)c3ccccc3)C(=O)N2[C@H]1C(=O)O`, the Potency entry is “inactive”.

`C=CC(=O)OCCOC(=O)CCC(=O)O`: the Potency entry is “inactive”.

With `CCCCCCCCCCC(CO)CCCCCCCC` (stereo not given), the Potency entry was “inactive”.

With `CCCC(=O)OC`, the Potency entry was “inactive”.

In the case of `CC[C@]1(O)C[C@H]2CN(CCc3c([nH]c4ccccc34)[C@@](C(=O)OC)(c3cc4c(cc3OC)N(C=O)[C@H]3[C@@](O)(C(=O)OC)[C@H](OC(C)=O)[C@]5(CC)C=CCN6CC[C@]43[C@@H]65)C2)C1`, the Potency entry is “inactive”.

Consider `CC/C=C\CCOC(=O)CC`, for which the Potency result is “inactive”.

For the compound `CC(C)(O)c1coc(S(=O)(=O)NC(=O)Nc2c3c(cc4c2CCC4)CCC3)c1`, the Potency result was “inactive”.

In the case of `O=C(OCc1ccccc1)c1ccccc1O`, the Potency entry was “inactive”.

For the compound `COc1ccc2nc(S(=O)Cc3ncc(C)c(OC)c3C)[nH]c2c1` (stereo not given), the Potency entry is “inactive”.

Take `Oc1c(Cl)cc(Cl)c(Cl)c1Cl`: the Potency entry was “inactive”.

As for `Cc1occc1SSc1ccoc1C`, the Potency result is “inactive”.

For the compound `OCCOCC#CCOCCO`, the Potency result was “inactive”.

As for `CCC(C)OC(=O)c1ccc(O)cc1` (stereo not given), the Potency result was “inactive”.

On to `CCCNC(C)(C)COC(=O)c1ccccc1`, for which the Potency entry was “inactive”.

Consider `O=C(O)C(=O)Nc1cccc(-c2nn[nH]n2)c1`, for which the Potency entry is “inactive”.

For the compound `Cc1cccc(C)c1NC(=O)CC12CCCN1CCC2`, the Potency entry is “inactive”.

For `CNc1ccc([N+](=O)[O-])cc1`, the Potency entry was “inactive”.

Turning to `Nc1ccccc1Nc1ccccc1`, the Potency result was “inactive”.

In the case of `COC(=O)c1cc(Cl)ccc1NS(=O)(=O)C(F)(F)F`, the Potency entry was “inactive”.

For the compound `CCCCCCCCCCCCOCCOCCOCCOCCOCCOCCOCCOCCOCCO`, the Potency result was “inactive”.

As to `CCC1CO1` (stereo not given), the Potency entry was “inactive”.

Regarding `COc1ccc(CN(CCN(C)C)c2ccccn2)cc1`, the Potency entry was “inactive”.

With `OC[C@H]1O[C@H](O[C@H]2O[C@H](CO)[C@@H](O)[C@H](O)[C@H]2O)[C@H](O)[C@@H](O)[C@@H]1O`, the Potency entry is “inactive”.

`O=C(O)Cc1c[nH]c2ccccc12`: the Potency result is “inactive”.

Take `CN(C)c1ccc(C(=C2C=CC(=[N+](C)C)C=C2)c2ccc(N(C)C)cc2)cc1`: the Potency is 70.6 µM (active).

On to `COc1cc(S(=O)(=O)Nc2ccccc2)c(OC)cc1N`, for which the Potency result is “inactive”.

For the compound `Nc1ccn([C@@H]2O[C@H](CO)[C@@H](O)[C@@H]2O)c(=O)n1`, the Potency entry is “inactive”.

With `CCCCCCC(C)OC(=O)COc1nc(F)c(Cl)c(N)c1Cl` (stereo not given), the Potency entry is “inactive”.

Turning to `CC(=O)CCC=C(C)C`, the Potency result is “inactive”.

For the compound `c1ccc2ccccc2c1`, the Potency entry is “inactive”.

Take `O=C(O)c1cc(C(=O)O)cc(S(=O)(=O)O)c1`: the Potency entry was “inactive”.

Consider `CCCCN(CCO)CCCC`, for which the Potency entry is “inactive”.

As to `C[C@]12C(=O)OC(=O)[C@H]1[C@H]1C=C[C@@H]2C1`, the Potency result is “inactive”.

The next experiment has the same target. Nature of the experiment: Acetylcholinesterase (AChE) small molecule antagonists: enzyme-based qHTS assay (AID 1347397). Note: nearly all actives have a fitted effect of over 55% in size. To be noted: Potency: AChE enzyme activity inhibition; outcome: AChE enzyme activity inhibition; series mostly up to 115 µM. The procedure, abridged: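 Colorimetric DTNB readout of acetylthiocholine hydrolysis, 10 min at room temperature, after 30 min room-temperature exposure of 50 mU/mL recombinant human enzyme to compound; DMSO vehicle control.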
In general terms: qHTS replaces the single test concentration by a dilution series.
As to `CC(C)(CO)[C@@H](O)C(=O)NCCCO`, the Potency result was “inactive”.

As for `Nc1ccc(S(=O)(=O)Nc2nccs2)cc1`, the Potency entry was “inactive”.

`CC/C=C\CC1=C(C)CCC1=O`: the Potency result was “inactive”.

Consider `Cc1cc(C)c(C)c(O)c1`, for which the Potency entry was “inactive”.

Consider `CCCCNC(=O)NS(=O)(=O)c1ccc(N)cc1`, for which the Potency entry was “inactive”.

Consider `Cn1c(N)nc2nc[nH]c2c1=O`, for which the Potency result was “inactive”.

Consider `CCCCCCCC`, for which the Potency result is “inactive”.

`CC1(C)S[C@@H]2[C@H](NC(=O)[C@H](N)c3ccccc3)C(=O)N2[C@H]1C(=O)O`: the Potency entry is “inactive”.

Regarding `C=CC(=O)OCCOC(=O)CCC(=O)O`, the Potency result is “inactive”.

Regarding `CCCCCCCCCCC(CO)CCCCCCCC` (stereo not given), the Potency entry is “inactive”.

`CCCC(=O)OC`: the Potency entry was “inactive”.

In the case of `CC[C@]1(O)C[C@H]2CN(CCc3c([nH]c4ccccc34)[C@@](C(=O)OC)(c3cc4c(cc3OC)N(C=O)[C@H]3[C@@](O)(C(=O)OC)[C@H](OC(C)=O)[C@]5(CC)C=CCN6CC[C@]43[C@@H]65)C2)C1`, the Potency result was “inactive”.

As to `CC/C=C\CCOC(=O)CC`, the Potency entry was “inactive”.

Take `CC(C)(O)c1coc(S(=O)(=O)NC(=O)Nc2c3c(cc4c2CCC4)CCC3)c1`: the Potency entry is “inactive”.

As for `O=C(OCc1ccccc1)c1ccccc1O`, the Potency entry is “inactive”.

Consider `COc1ccc2nc(S(=O)Cc3ncc(C)c(OC)c3C)[nH]c2c1` (stereo not given), for which the Potency entry is “inactive”.

For the compound `Oc1c(Cl)cc(Cl)c(Cl)c1Cl`, the Potency entry is “inactive”.

`Cc1occc1SSc1ccoc1C`: the Potency result was “inactive”.

As for `OCCOCC#CCOCCO`, the Potency entry is “inactive”.

For the compound `CCC(C)OC(=O)c1ccc(O)cc1` (stereo not given), the Potency result is “inactive”.

Regarding `CCCNC(C)(C)COC(=O)c1ccccc1`, the Potency result was “inactive”.

For `O=C(O)C(=O)Nc1cccc(-c2nn[nH]n2)c1`, the Potency entry is “inactive”.

Consider `Cc1cccc(C)c1NC(=O)CC12CCCN1CCC2`, for which the Potency result was “inactive”.

Consider `CNc1ccc([N+](=O)[O-])cc1`, for which the Potency result is “inactive”.

`Nc1ccccc1Nc1ccccc1`: the Potency result was “inactive”.

Take `COC(=O)c1cc(Cl)ccc1NS(=O)(=O)C(F)(F)F`: the Potency entry is “inactive”.

For the compound `CCCCCCCCCCCCOCCOCCOCCOCCOCCOCCOCCOCCOCCO`, the Potency result is “inactive”.

For `CCC1CO1` (stereo not given), the Potency result is “inactive”.

In the case of `COc1ccc(CN(CCN(C)C)c2ccccn2)cc1`, the Potency result was “inactive”.

For `OC[C@H]1O[C@H](O[C@H]2O[C@H](CO)[C@@H](O)[C@H](O)[C@H]2O)[C@H](O)[C@@H](O)[C@@H]1O`, the Potency result is “inactive”.

Regarding `O=C(O)Cc1c[nH]c2ccccc12`, the Potency entry is “inactive”.

Consider `CN(C)c1ccc(C(=C2C=CC(=[N+](C)C)C=C2)c2ccc(N(C)C)cc2)cc1`, for which the Potency was 25.1 µM (active) and 35.6 µM (active) and 30.9 µM (active).

As for `COc1cc(S(=O)(=O)Nc2ccccc2)c(OC)cc1N`, the Potency result was “inactive”.

For the compound `Nc1ccn([C@@H]2O[C@H](CO)[C@@H](O)[C@@H]2O)c(=O)n1`, the Potency result is “inactive”.

Turning to `CCCCCCC(C)OC(=O)COc1nc(F)c(Cl)c(N)c1Cl` (stereo not given), the Potency entry was “inactive”.

Consider `CC(=O)CCC=C(C)C`, for which the Potency result is “inactive”.

In the case of `c1ccc2ccccc2c1`, the Potency result is “inactive”.

For the compound `O=C(O)c1cc(C(=O)O)cc(S(=O)(=O)O)c1`, the Potency result is “inactive”.

Turning to `CCCCN(CCO)CCCC`, the Potency entry is “inactive”.

With `C[C@]12C(=O)OC(=O)[C@H]1[C@H]1C=C[C@@H]2C1`, the Potency entry is “inactive”.
